Bioassay records deposited in PubChem BioAssay by National Center for Advancing Translational Sciences (NCATS).
ALOX12 inh: inhibitors of human 12S-lipoxygenase ALOX12 | purified 12hLO, xylenol orange hydroperoxide absorbance | Potency, µM (series often up to 108 µM), without a hit: at the highest dose activity change, negative = inhibition, usual class: inhibitors | hit rate 1.1% among 580,000; also: potency is read from the fitted curve at half-maximal effect; % is scaled to controls: 0 for no effect and ±100 for the full control effect
Target sequence (P18054 whole entry, looked up): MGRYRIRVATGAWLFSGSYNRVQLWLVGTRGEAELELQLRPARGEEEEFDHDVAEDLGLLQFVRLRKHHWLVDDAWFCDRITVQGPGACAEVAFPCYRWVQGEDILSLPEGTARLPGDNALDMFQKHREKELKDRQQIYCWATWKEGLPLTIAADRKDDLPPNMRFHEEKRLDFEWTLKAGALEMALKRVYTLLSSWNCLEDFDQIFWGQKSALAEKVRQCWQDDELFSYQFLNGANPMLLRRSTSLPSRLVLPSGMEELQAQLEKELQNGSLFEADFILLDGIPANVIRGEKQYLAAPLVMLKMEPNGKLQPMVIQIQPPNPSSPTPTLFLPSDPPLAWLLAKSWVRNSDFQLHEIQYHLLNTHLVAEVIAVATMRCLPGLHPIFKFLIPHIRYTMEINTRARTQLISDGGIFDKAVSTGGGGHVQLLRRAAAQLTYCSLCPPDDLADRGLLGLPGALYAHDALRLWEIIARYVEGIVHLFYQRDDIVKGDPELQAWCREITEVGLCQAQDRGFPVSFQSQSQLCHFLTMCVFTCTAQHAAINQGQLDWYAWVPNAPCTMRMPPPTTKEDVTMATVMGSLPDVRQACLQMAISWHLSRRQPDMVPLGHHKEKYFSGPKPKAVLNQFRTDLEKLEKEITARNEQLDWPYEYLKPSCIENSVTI
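Hydroperoxide product was detected by ferrous iron/xylenol orange as the 573 to 405 nm absorbance ratio. Arachidonic acid at 40 uM (final) was turned over for 30 min at room temperature by 150 nM human 12hLO, pH 7.0 Hepes buffer, after 15 min compound preincubation.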
VDR inhibitor: blocks the human vitamin D receptor. Potency, µM, for the others: max response, negative = inhibition, actives largely listed as inhibitors. hit rate 0.93% among 400,000. VDR-SRC2-3 peptide fluorescence polarization, 2 h; also: potency is read from the fitted curve at half-maximal effect; % is scaled to controls: 0 for no effect and ±100 for the full control effect
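Signal is fluorescence polarization, reporting how far test compounds block the interaction of VDR with the SRC2-3 coregulator peptide after a 2 h room-temperature incubation.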
PLK1 PBD block: blocks phosphopeptide binding to human PLK1 polo-box domain | P53350 | Plk1 PBD binding of FITC phosphopeptide, fluorescence polarization | Potency, µM, without a hit: max response, negative = inhibition, actives largely listed as inhibitors | hit rate 2.8% among 360,000 | AID 720504; also: potency is read from the fitted curve at half-maximal effect; series mostly up to about 57 µM; % is scaled to controls: 0 for no effect and ±100 for the full control effect; nearly all actives have a fitted effect of over 65% in size
GCN5L2 inh: GCN5L2 (KAT2A) acetyltransferase inhibition | Q92830 | GCN5L2 HAT assay, ThioGlo1 CoA-SH fluorescence | Potency, µM (top dose mostly 58.9 µM), for inactives: at the highest dose activity change, negative = inhibition, hits mostly inhibitors | hit rate 0.21% among 390,000; also: potency is read from the fitted curve at half-maximal effect; % is scaled to controls: 0 for no effect and ±100 for the full control effect
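Fluorescence readout, Ex340nm/Em540nm: ThioGlo1 (50uM final) reacts with free CoA thiol released as 20nM GCN5L2 acetylates H3(1-25) peptide (75uM) using acetyl-CoA (70uM). Compound and enzyme sat 15 min beforehand; 20 min room-temperature reaction.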
USP1 UbRho: USP1-UAF1 deubiquitinase inhibition validated. shares compounds with VDR inhibitor. Ub-Rhodamine cleavage, fluorescence kinetic read. Potency, µM (top dose mostly 56.8 µM), without a hit: top-dose activity change, negative = inhibition, usual class: inhibitors. hit rate 50% among 50. AID 540327
VDR inh confirm: inhibits human vitamin D receptor, primary hit validation. hit rate 89% among 840. shares compounds with VDR inhibitor. Potency, µM, usual class: inhibitors. AID 602199. VDR-coactivator inhibition assay, qHTS confirmation; also: potency is read from the fitted curve at half-maximal effect
VDR FP: confirmation of human VDR-coactivator binding inhibitors, fluorescein label. hit rate 48% among 840. VDR-coactivator binding, fluorescein fluorescence polarization. shares compounds with VDR inhibitor. Potency, µM (doses to about 57.1 µM), for inactives: at the top dose activity change, negative = inhibition, most hits filed as inhibitors; also: potency is read from the fitted curve at half-maximal effect
VDR bla reporter: VDR (human) inhibition, cell-based beta-lactamase validation. shares compounds with VDR inhibitor. VDR beta-lactamase reporter cells, FRET ratio; cells co-treated with VDR agonist LG190178. Potency, µM (top dose mostly 46.1 µM), inactives show at the top dose activity change, negative = inhibition, usual class: inhibitors. hit rate 23% among 840; also: potency is read from the fitted curve at half-maximal effect; % is scaled to controls: 0 for no effect and ±100 for the full control effect
VDR viability: counter-screen for vitamin D receptor inhibitors: cytotoxicity; cytotoxicity counter-screen, cell viability, qHTS; hit rate 18% among 840; Potency, µM (titrated, usually from 48.3 µM), without a hit: at the top dose activity change, negative = cytotoxicity, actives largely listed as cytotoxic; shares compounds with VDR inhibitor; AID 602204;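 also: potency is read from the fitted curve at half-maximal effect; plate controls were DMSO for no effect and high-concentration cycloheximide for full effect; nearly all actives have a fitted effect of over 75% in size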
* = called active by the depositor; ? = inconclusive; / = no result shown; [ ] = remark or other dose. A selection: hits, their analogues and other compounds. The true share with any hit is near 3%. Calls follow the shape of the dose curve; as a rule, active = well fitted curve in the direction sought with a large enough effect; inconclusive = small, poorly fitted or top-dose-only effect, or another doubt; inactive = no such curve, though single readings can be large; an effect the other way counts as inactive or inconclusive.

SMILES	ALOX12 inh	VDR inhibitor	PLK1 PBD block	GCN5L2 inh	VDR inh confirm	VDR FP	VDR bla reporter	VDR viability	others
CCOC(=O)c1c(-c2ccc(C)s2)csc1N	?	79µM*	5.3µM*	-14%	19*	11µM*	11%	23%
COC(=O)[C@H](CCSC)NC(=O)c1cc2c(cn1)[nH]c1ccccc12	/	25µM*	3µM*	?	7.5*	?	5%	30%
Cc1cc(N2CCOCC2)ccc1/C=C\[N+](=O)[O-]	?	28µM*	13µM*	-18%	6.7*	43%	?	16µM*
O=[N+]([O-])c1ccc(/C=N/Nc2ccc(S(=O)(=O)Nc3cccc(Cl)c3)cc2[N+](=O)[O-])cc1	14%	/	/	/	/	/	/	/
CCc1c(C)nc(SCC(=O)Nc2oncc2-c2ccccc2)[nH]c1=O	-8%	/	/	/	/	/	/	/
COc1ccc2c(c1OC)C(Cc1ccccc1)N1CCc3cc4c(cc3C1=C2)OCO4 (stereo not given)	/	32µM*	/	?	/	/	/	/	USP1 UbRho=42µM*
CCCOc1ccc(C(=O)CCNC(Cc2c[nH]c3ccccc23)C(=O)O)cc1 (stereo not given)	/	45µM*	5.3µM*	-7%	19*	?	12%	?
O=C(/C=C/c1cccc([N+](=O)[O-])c1)c1ccc(-c2ccccc2)cc1	5%	/	/	/	/	/	/	/
Cc1ccc(CS(=O)(=O)c2ncc(Cl)c(C(=O)Nc3nnc(C(C)C)s3)n2)cc1	-6%	13µM*	?	-2%	6.7*	3.2µM*	9.2µM*	18µM*
N=c1n(CCN2CCCCC2)c2ccccc2n1CC(O)COc1ccc(Cl)cc1Cl (stereo not given)	?	0%	/	0%	/	/	/	/
CCOC(=O)/C(=C/c1ccc(OC(F)F)cc1)C1=Nn2c(nnc2-c2ccc(Cl)cc2)SC1	-15%	8.9µM*	?	/	3.4*	3.5µM*	?	21µM*
COc1ccc(-c2nnc(C[C@@H]3C[C@@H](C(C)C)[C@H](CNCc4ccco4)C=C3C)o2)cc1	44%	/	/	/	/	/	/	/
Cc1cccc(NC(c2ccc(O)cc2)c2ccc3ccc(C)nc3c2O)n1 (stereo not given)	?	45µM*	4.2µM*	-9%	11*	?	26%	0%
O=C1c2ccccc2C(=O)N1c1nccs1	-15%	-2%	7%	/	/	/	/	/
CC1=C(C#N)C(=O)NC(=O)/C1=C\c1ccc(-c2cc(C)c(C)cc2[N+](=O)[O-])o1	24%	25µM*	4.7µM*	?	10*	8.9µM*	-7%	8%
COc1ccc2cnn(CC(=O)Nc3cccc4ccccc34)c(=O)c2c1OC	-4%	/	/	/	/	/	/	/
CC(C)Oc1ccc(C(=O)NC2=NCCS2)cc1	195%	79µM*	27µM*	-13%	24*	?	15%	25%
Cc1cc2c(cc1Cl)N(C(=O)Nc1ccc(Oc3cccnc3C)nc1)CC2	/	-5%	/	-12%	/	/	/	/	USP1 UbRho=?
CCc1c(C)sc(NC(=O)c2ccc(C)s2)c1C(N)=O	-27%	/	/	/	/	/	/	/
COC(=O)CSc1cc(C(=O)c2nccn2C)c2ccccc2n1	?	-7%	-12%	-1%	/	/	/	/
O=C(Cc1ccccc1)Nc1sc2c(c1C(=O)Nc1ccc(Cl)cc1)CCCC2	16µM*	28µM*	/	?	3.2*	2.2µM*	-13%	7%
O=C(CCS(=O)(=O)c1nc(-c2cccs2)cc(C(F)(F)F)n1)Nc1ccc(Br)cc1	1%	14µM*	/	-12%	3.5*	4µM*	?	?
COc1ccc(NC(=O)c2nc(-c3ccccc3)oc2C)c(OC)c1	23%	/	/	/	/	/	/	/
CCCCSCC(=O)NC12CC3CC(CC(C3)C1)C2	6%	/	/	/	/	/	/	/
O=C1C(=O)N(CCN2CCOCC2)C(c2ccccc2)/C1=C(\O)c1ccc2c(c1)OCCO2 (stereo not given)	?	2%	-1%	-4%	/	/	/	/
SMILES	ALOX12 inh	VDR inhibitor	PLK1 PBD block	GCN5L2 inh	VDR inh confirm	VDR FP	VDR bla reporter	VDR viability	others
CCSc1nnc(NC(=O)c2nc(S(=O)(=O)Cc3ccc(F)cc3)ncc2Cl)s1	-6%	?	?	-9%	2.8*	3.5µM*	16µM*	19µM*
O=C(O)CNC(=O)CNC(=O)CCn1c(-c2ccccc2)cc2ccccc21	-9%	/	/	/	/	/	/	/
COc1cccc(NC(=O)CN(C)C(=O)Cc2ccc3c(c2)CCC3)c1	-1%	-7%	-26%	3%	/	/	/	/
CCc1nnc(NC(=O)c2nc(S(=O)(=O)Cc3cccc(C)c3)ncc2Cl)s1	2%	13µM*	27µM*	-5%	3*	?	5.8µM*	?
O=C(O)c1cc(/C=C/C(=O)c2cc(F)ccc2O)c2c(c1)COCO2	-32%	25µM*	?	-1%	6.7*	?	27%	?
O=c1cc(-c2ccccc2)oc2c(O)c(O)ccc12	-118%	13µM*	/	?	20*	25µM*	23µM*	?
O=C(NCCc1ccccc1)c1ccc2nc(-c3ccco3)c(-c3ccco3)nc2c1	/	?	?	?	3.5*	8.9µM*	-1%	12%
O=C(Nc1sc2c(c1C(=O)O)CCC2)c1ccccc1	?	8%	?	2%	/	/	/	/
O=C(Nc1ccc(OC(F)F)cc1)c1nc(S(=O)(=O)Cc2ccccc2F)ncc1Cl	?	/	/	/	6.3*	4µM*	16µM*	17µM*
CC1=C(C(=O)OC(C)(C)C)C(c2ccc(Cl)cc2)C(C#N)=C(N)O1 (stereo not given)	-43%	/	/	/	/	/	/	/
COc1ccc(-c2noc(-c3cccn3CC(=O)Nc3cccc(F)c3)n2)cc1F	-11%	/	/	/	/	/	/	/
O=C(CCS(=O)(=O)c1nc(-c2ccc3c(c2)OCO3)cc(C(F)(F)F)n1)Nc1ccc(F)cc1F	?	40µM*	/	-9%	11*	14µM*	?	2%
Cc1cc(C(=O)NC(=S)Nc2cccc(NC(=O)C(C)C)c2)ccc1[N+](=O)[O-]	?	-7%	-11%	-1%	/	/	/	/
Cc1ccc(C(C[N+](=O)[O-])Sc2ccc(N)cc2)cc1 (stereo not given)	-24%	13µM*	6.7µM*	-11%	7.5*	?	?	?
O=C(Nc1ccccc1)c1nc(S(=O)(=O)Cc2ccccc2F)ncc1Cl	/	/	/	/	2.5*	2.5µM*	3.3µM*	13µM*
C/C(=N/NS(=O)(=O)c1ccc(Cl)cc1)c1ccncc1	?	-19%	?	2%	/	/	/	/
